# In PubChem BioAssay:
# Active and inactive are the calls of the source.
# Key:
# [1] = E. coli DRC41 culture turbidity changes, primary screen, E. coli filamentation inducer project, strain DRC41, OD650, 48 h (AID 1152);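 also: E. coli MC1000 strain DRC41 lacking acrAB efflux pump and sulA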; conditions: E. coli DRC41 (acrAB sulA), higher = more signal, called active from +8 up or from −8 down
# [2] = small-molecule binders of probe aLefty1, primary screen, biochemical, small-molecule microarray, 635/667 nm fluorescence (AID 1153); conditions: higher = more signal;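 also: score merges spot fluorescence with signal-to-noise ratio from the scanned slide images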
# [3] = PSAC antagonists in infected red cells, primary screen, cell-based, P. falciparum Indochina, OD700, 1 h (AID 1154); conditions: P. falciparum Indochina infected RBC osmotic lysis, higher = more signal, called active from +8 up or from −8 down
# [4] = PSAC antagonists in infected red cells, primary screen, cell-based, P. falciparum Indochina, OD700, 2 h (AID 1155);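 also: lysis reports solute entry through the parasite surface anion channel PSAC; channel blockers reduce lysis of infected cells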; conditions: P. falciparum Indochina infected erythrocytes, osmotic lysis OD700; higher = more signal, called active from +8 up or from −8 down
# [5] = osmotic lysis modulators in infected erythrocytes, primary screen, PSAC antagonist project, cell-based, P. falciparum Indochina, OD700, 3 h (AID 1156); conditions: higher = more signal, called active from +8 up or from −8 down
# [6] = PSAC antagonists in infected red cells, primary screen, cell-based, P. falciparum Indochina, OD700, 18 h (AID 1157); conditions: P. falciparum Indochina infected erythrocytes, osmotic lysis OD700, 18 h; higher = more signal, called active from +8 up or from −8 down
# [7] = modulators of S6 phosphorylation in cells, primary screen, cell-based, A549, cytoblot, luminescence, serum-stimulated (AID 1158); conditions: A549 phospho-S6 cytoblot, 5 h, higher = more signal;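 also: serum-stimulated A549 lung adenocarcinoma cells; signal is phosphorylated S6 detected by cytoblot immunostaining with HRP secondary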
# [8] = biological target: NADPH oxidase 2 (Homo sapiens) (UniProt P04839); assay: NOX2-dependent H2O2 signal modulators, primary screen, NOX inhibitor project, cell-based, HEK293-NOX2, PMA-stimulated, Amplex Red fluorescence (AID 1159); conditions: 45 min, higher = more signal, called active from +8 up or from −8 down; also: test concentration not given here
# NADPH oxidase 2 (Homo sapiens), sequence (P04839 whole entry, looked up): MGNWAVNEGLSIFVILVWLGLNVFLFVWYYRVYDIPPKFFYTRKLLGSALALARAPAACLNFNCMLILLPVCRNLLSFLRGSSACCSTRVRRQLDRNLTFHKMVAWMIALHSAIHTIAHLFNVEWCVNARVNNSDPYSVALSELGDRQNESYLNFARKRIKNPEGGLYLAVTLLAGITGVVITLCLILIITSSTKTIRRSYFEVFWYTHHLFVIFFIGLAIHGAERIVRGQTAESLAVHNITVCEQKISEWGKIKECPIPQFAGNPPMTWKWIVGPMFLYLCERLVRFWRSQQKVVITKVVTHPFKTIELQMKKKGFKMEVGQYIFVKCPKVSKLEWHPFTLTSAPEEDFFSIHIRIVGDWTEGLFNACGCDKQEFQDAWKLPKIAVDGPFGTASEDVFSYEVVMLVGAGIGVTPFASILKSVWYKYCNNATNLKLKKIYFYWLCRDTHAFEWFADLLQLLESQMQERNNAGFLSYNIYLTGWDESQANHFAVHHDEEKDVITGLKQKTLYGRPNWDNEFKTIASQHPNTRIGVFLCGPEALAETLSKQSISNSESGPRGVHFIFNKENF
# [9] = biological target: NADPH oxidase 4 (Homo sapiens) (UniProt Q9NPH5); assay: NOX4-dependent H2O2 signal modulators, primary screen, NOX inhibitor project, cell-based, HEK293-NOX4, tetracycline-induced, Amplex Red fluorescence (AID 1160); conditions: 45 min, higher = more signal, called active from +8 up or from −8 down
# NADPH oxidase 4 (Homo sapiens), sequence (Q9NPH5 whole entry, looked up): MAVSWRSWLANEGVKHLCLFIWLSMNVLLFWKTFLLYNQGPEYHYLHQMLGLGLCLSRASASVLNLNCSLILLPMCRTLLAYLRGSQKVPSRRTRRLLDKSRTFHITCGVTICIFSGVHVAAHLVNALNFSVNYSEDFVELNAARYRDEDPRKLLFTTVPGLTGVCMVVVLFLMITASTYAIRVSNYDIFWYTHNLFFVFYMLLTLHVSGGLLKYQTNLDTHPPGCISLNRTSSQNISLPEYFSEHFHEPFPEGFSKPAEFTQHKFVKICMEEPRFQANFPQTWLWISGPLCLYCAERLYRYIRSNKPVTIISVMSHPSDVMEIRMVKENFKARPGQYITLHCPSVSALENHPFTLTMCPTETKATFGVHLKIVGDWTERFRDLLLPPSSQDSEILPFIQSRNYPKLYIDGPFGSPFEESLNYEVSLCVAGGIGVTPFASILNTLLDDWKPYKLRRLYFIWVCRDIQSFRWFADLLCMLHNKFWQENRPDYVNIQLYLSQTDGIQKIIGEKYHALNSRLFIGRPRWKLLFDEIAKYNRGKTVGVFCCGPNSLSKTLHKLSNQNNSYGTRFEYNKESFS
# [10] = biological target: NADPH oxidase 5 (Homo sapiens) (UniProt Q96PH1); assay: NOX5-dependent H2O2 signal modulators, primary screen, NOX inhibitor project, cell-based, HEK293-NOX5, Amplex Red fluorescence (AID 1161); conditions: HEK293-NOX5, ionomycin, 45 min, higher = more signal
# NADPH oxidase 5 (Homo sapiens), sequence (Q96PH1 whole entry, looked up): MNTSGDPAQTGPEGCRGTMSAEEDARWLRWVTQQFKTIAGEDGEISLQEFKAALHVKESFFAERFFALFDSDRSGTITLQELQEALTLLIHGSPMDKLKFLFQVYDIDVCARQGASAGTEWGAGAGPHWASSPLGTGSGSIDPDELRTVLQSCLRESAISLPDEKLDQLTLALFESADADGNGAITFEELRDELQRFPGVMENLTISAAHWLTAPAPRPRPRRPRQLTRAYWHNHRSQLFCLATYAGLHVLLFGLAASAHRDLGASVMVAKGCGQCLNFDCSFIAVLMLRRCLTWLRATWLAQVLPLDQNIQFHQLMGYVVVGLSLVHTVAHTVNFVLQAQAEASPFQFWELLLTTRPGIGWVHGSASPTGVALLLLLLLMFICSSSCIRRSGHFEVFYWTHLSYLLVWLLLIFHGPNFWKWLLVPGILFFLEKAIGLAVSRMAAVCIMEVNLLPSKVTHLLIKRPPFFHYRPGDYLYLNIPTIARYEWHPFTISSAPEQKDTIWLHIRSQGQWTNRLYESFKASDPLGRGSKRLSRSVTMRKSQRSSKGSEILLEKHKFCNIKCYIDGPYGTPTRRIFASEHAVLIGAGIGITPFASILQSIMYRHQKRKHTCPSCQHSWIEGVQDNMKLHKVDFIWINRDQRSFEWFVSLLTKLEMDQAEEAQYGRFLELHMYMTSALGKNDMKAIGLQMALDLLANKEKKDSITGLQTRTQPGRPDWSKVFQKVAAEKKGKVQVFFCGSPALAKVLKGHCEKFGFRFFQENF
Structure (SMILES),z-score [1],composite z-score [2],z-score [3],z-score [4],z-score [5],z-score [6],z-score [7],z-score [8],z-score [9],z-score [10]
COC(=O)C1=CC(CCCO)=CC(c2cccs2)N(Cc2cccc(OC(F)(F)F)c2)C=C1C(=O)OC (stereo not given),-0.504 (inactive),-0.126,4.92 (inactive),1.34 (inactive),0.87 (inactive),0.842 (inactive),-0.344,-0.244 (inactive),-0.436 (inactive),-0.0441
CC(C)(C)OC(=O)CC[C@@]1(C(=O)NCC(O)CO)N=C(c2ccc(OCCCO)cc2)O[C@@H]1c1ccccc1CN=[N+]=[N-] (stereo not given in full),0.399 (inactive),0.258,25.3 (active),5.67 (inactive),0.814 (inactive),0.936 (inactive),0.906,1.18 (inactive),0.87 (inactive),0.416
CN(C)C(=O)[C@@]1(Cc2ccccc2CN=[N+]=[N-])N=C(c2ccc(OCCCO)cc2)O[C@H]1c1ccccc1N=[N+]=[N-],-0.383 (inactive),1.48,29.9 (active),26.7 (active),2.61 (inactive),6.04 (inactive),1.76,-3.42 (inactive),-0.18 (inactive),-2.56
COC(=O)[C@]1(CCS(=O)(=O)c2ccccc2)N=C(c2ccc(OCCCO)cc2)O[C@@H]1c1ccccc1N=[N+]=[N-],-1.59 (inactive),0.569,29.4 (active),27.2 (active),4.22 (inactive),6.59 (inactive),0.188,-2.07 (inactive),0.661 (inactive),-2.01
CCOC(=O)C[C@H]1[C@H](OC(=O)c2ccc(C(=O)c3ccccc3)cc2)[C@@H](NC(=O)C2CCCCC2)c2cc(OCCCO)ccc2N1C(=O)c1ccc2ccccc2n1,1.94 (inactive),0.596,3.11 (inactive),0.347 (inactive),-0.238 (inactive),0.0872 (inactive),0.0955,-1.62 (inactive),0.402 (inactive),0.124
[N-]=[N+]=Nc1ccccc1[C@H]1OC(c2ccc(OCCCO)cc2)=N[C@@]1(Cc1ccccc1)C(=O)NCCN1CCOCC1,0.378 (inactive),0.31,33.5 (active),30.9 (active),2.73 (inactive),8.84 (active),0.138,-1 (inactive),0.585 (inactive),1.57
O=C1C[C@]2(c3ccc([N+](=O)[O-])cc3)C(=O)N(C3CC3)c3cc(CO)ccc3[C@H]2N1CC12CC3CC(CC(C3)C1)C2,-0.829 (inactive),0.599,0.617 (inactive),-0.0621 (inactive),0.474 (inactive),0.255 (inactive),0.204,1.36 (inactive),-1.64 (inactive),0.0712
COCCOC(=O)N1C(=O)[C@@]2(c3cc(C#CC4=CCCCC4)ccc31)[C@H](c1ccccc1OCCO)N1[C@H](c3ccccc3)[C@H](c3ccccc3)OC(=O)[C@H]1[C@@H]2C(=O)NC[C@H](O)c1ccccc1,-0.801 (inactive),0.457,1.34 (inactive),2.19 (inactive),-1.61 (inactive),0.703 (inactive),-0.0585,1.79 (inactive),0.529 (inactive),1.81
C=CCC(OC(C)=O)[C@@H]1[C@@H](N(Cc2ccc(-c3ccccc3)cc2)C(=O)c2ccc(-c3ccccc3)cc2)c2cc(OCCCO)ccc2N1C(=O)c1ccc2ccccc2c1 (stereo not given in full),-0.75 (inactive),0.445,0.225 (inactive),-0.135 (inactive),-0.503 (inactive),-0.0602 (inactive),0.6,0.707 (inactive),0.987 (inactive),0.99
CC(C)NC(=O)[C@@]1(c2ccc([N+](=O)[O-])cc2)CC(=O)N(C2CCCCC2)[C@@H]1c1ccc(CO)cc1,1.1 (inactive),-0.154,0.66 (inactive),0.168 (inactive),0.18 (inactive),-0.0376 (inactive),-0.391,0.0357 (inactive),0.164 (inactive),-0.229
O=C1O[C@@H](c2ccccc2)[C@@H](c2ccccc2)N2[C@@H](c3ccc(OCCO)cc3)[C@]3(C(=O)Nc4ccc(C#CC5=CCCCC5)cc43)[C@@H](C(=O)NC[C@H](O)c3ccccc3)[C@H]12,-0.836 (inactive),1.38,1.96 (inactive),0.982 (inactive),-0.607 (inactive),0.381 (inactive),-0.164,1.61 (inactive),0.433 (inactive),0.469
O=C(NCc1ccc(F)cc1)[C@H]1C[C@H]2C(=O)NCC(=O)N2[C@H]1c1ccc(O)cc1,0.357 (inactive),0.239,1.11 (inactive),0.285 (inactive),-2.04 (inactive),0.4 (inactive),-0.337,0.992 (inactive),0.558 (inactive),0.693
CC(c1ccccc1)C(O)C1C=CC2C(=O)N(C)C(=O)C2N1Nc1ccccc1 (stereo not given),-1.14 (inactive),0.146,0.627 (inactive),0.782 (inactive),-0.0204 (inactive),0.999 (inactive),-0.945,-1.51 (inactive),-3.77 (inactive),-3.26
COc1cc2c(cc1O)C=[N+](Cc1sc3ccccc3c1Cl)CC2,-0.569 (inactive),0.065,5.58 (inactive),2 (inactive),-0.703 (inactive),1.58 (inactive),-0.336,-3.84 (inactive),-2.35 (inactive),-4.02
CC(C)(C)OC(=O)COc1cccc(C(=O)CCN2CCOCC2)c1,0.922 (inactive),0.265,6.63 (inactive),1.21 (inactive),-0.481 (inactive),0.548 (inactive),0.202,-5.78 (inactive),1.09 (inactive),2.12
C=CCNC(=O)[C@@H]1[C@H]2C(=O)O[C@H](c3ccccc3)[C@H](c3ccccc3)N2[C@H](c2ccc(O)cc2)[C@@]12C(=O)N(C(=O)OCCOC)c1ccc(C#CC3=CCCCC3)cc12,-1.1 (inactive),0.319,1.78 (inactive),0.836 (inactive),-0.942 (inactive),0.313 (inactive),0.0229,1.61 (inactive),0.339 (inactive),0.344
[N-]=[N+]=Nc1ccccc1C[C@]1(C(=O)NCC(O)CO)COC(c2ccc(OCCCO)cc2)=N1 (stereo not given in full),0.759 (inactive),0.0512,22.8 (active),4.35 (inactive),3.57 (inactive),1.06 (inactive),0.575,1.52 (inactive),0.179 (inactive),-1.13
CC(CO)N1C(=O)[C@@H]2[C@H]3C(=O)OCC=C[C@H]3OC23C=CCN(Cn2nnc4ccccc42)C(=O)[C@@H]13 (stereo not given in full),-0.597 (inactive),-0.147,0.638 (inactive),0.359 (inactive),0.029 (inactive),0.0866 (inactive),-0.0773,0.698 (inactive),0.672 (inactive),1.78
COc1ccc([Si](C)(C)[C@@H]2[C@@H](CCO)O[C@]3(C(=O)N(Cc4ccccc4)c4ccc(N5C(=O)c6cccc7cccc5c67)cc43)[C@H]2C)cc1,0.487 (inactive),-0.0111,2.72 (inactive),2.2 (inactive),0.504 (inactive),1.16 (inactive),-0.0126,0.326 (inactive),0.1 (inactive),2.32
CC(C)N1C(=O)c2ccccc2[C@@H](C(=O)NCCN2CCOCC2)[C@@H]1c1ccc(CO)cc1,-0.675 (inactive),-0.0908,2.01 (inactive),-0.151 (inactive),1.24 (inactive),0.255 (inactive),-0.468,1.59 (inactive),0.675 (inactive),0.474
OCCCC1=CC(c2ccc(CN3CCCC3)cc2)N(Cc2cc3c(cc2Br)OCO3)CC1 (stereo not given),0.0676 (inactive),0.192,3.7 (inactive),0.63 (inactive),0.795 (inactive),0.601 (inactive),-0.187,-3.1 (inactive),-1.21 (inactive),-1.2
COc1ccc(C(=O)Nc2ccc(CN3C(=O)[C@]4(O[C@H](CC(=O)N5Cc6ccccc6C[C@H]5CO)[C@@H]([Si](C)(C)c5ccc(OC)cc5)[C@@H]4C)c4ccccc43)cc2)cc1,-0.298 (inactive),0.0004,3.15 (inactive),1.5 (inactive),1.15 (inactive),0.941 (inactive),0.383,0.545 (inactive),-0.307 (inactive),2.12
C=CCC(OC(C)=O)[C@@H]1[C@@H](N(Cc2ccc(-c3cccc(C(F)(F)F)c3)o2)C(=O)c2ccc(-c3ccccc3)cc2)c2cc(OCCCO)ccc2N1C(=O)Cc1ccc2ccccc2c1 (stereo not given in full),-0.75 (inactive),0.0451,0.702 (inactive),0.609 (inactive),0.191 (inactive),0.532 (inactive),0.0285,-1.34 (inactive),-1.69 (inactive),-0.791
CCOC(=O)C[C@H]1[C@H](OC(=O)Cc2ccc3c(c2)OCO3)[C@@H](NC(=O)C2CCCCC2)c2cc(OCCCO)ccc2N1C(=O)c1ccccc1,2.81 (inactive),-0.06,1.27 (inactive),0.569 (inactive),-0.481 (inactive),0.0872 (inactive),0.524,-0.233 (inactive),0.636 (inactive),-0.206
NCCCCCNC(=O)[C@H]1C[C@H]2C(=O)N3CCC[C@H]3C(=O)N2[C@H]1c1cccc(OCCO)c1,-0.068 (inactive),0.984,3.03 (inactive),0.598 (inactive),0.428 (inactive),0.301 (inactive),-0.413,2.6 (inactive),0.413 (inactive),2.48
NCCCCCNC(=O)[C@@H]1C[C@@H]2C(=O)N[C@@H](CCCCN)C(=O)N2[C@@H]1c1ccc(O)cc1,-0.175 (inactive),0.739,3.95 (inactive),1.74 (inactive),-2.34 (inactive),0.937 (inactive),-0.912,1.5 (inactive),1.85 (inactive),1.48
